Compound activity from PubChem.
NS1 inh = influenza NS1 inhibition; Potency, µM (titrated, usually from 46.1 µM); hit rate 0.4% among 270,000; calls by dose curve; note: actives are rising curves; nearly all actives have a fitted effect of over 50% in size
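Recovery from NS1-induced slow growth read by OD600 in budding yeast switched to galactose assay medium (pH 6.0, -URA) at 1:100 dilution. Compound 23 nl per well; the matching strain lacking NS1 serves as control.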
Cycloheximide cs = counter-screen for Shiga toxin inhibitors: cycloheximide protein synthesis inhibition; hit rate 12% among 300,000; max response, %; cell reporter, cycloheximide protein synthesis inhibition counterscreen; in the data active = max response mostly above about 13%, no sharp cut-off; inactive = mostly below about 14%; note: read at 38.3 µM for the half of the compounds with a filed dose
Pf growth 48h = inhibits P. falciparum growth in the first generation, 48 h | P. falciparum luciferase growth in erythrocytes, 48 h | Potency, µM (series often up to 28.7 µM), actives largely listed as inhibitors | hit rate 5.9% among 310,000 | AID 504832
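Read-out is firefly luciferase luminescence from an integrated reporter in P. falciparum, so falling signal marks reduced parasite growth. Infected erythrocytes were at 2% hematocrit and 0.1% parasitemia (final) in Albumax-supplemented RPMI 1640.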
Pf growth 96h = P. falciparum growth inhibition at 96 hour, primary screen for plastid delayed-death inhibitors. P. falciparum luciferase reporter growth, 96 h. Potency, µM (titrated, usually from 28.7 µM), actives largely listed as inhibitors. hit rate 6.9% among 320,000. AID 504834
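Erythrocytes infected with luciferase-expressing P. falciparum were dispensed at 2% hematocrit and 0.05% parasitemia (final), then incubated with compounds 96 hours at 37 C in 5% CO2. Luminescence after detection reagent addition reported growth.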
Shiga toxin inh = Shiga toxin inhibition; hit rate 9.2% among 290,000; AID 2315; Vero cells, Shiga toxin protein synthesis inhibition reporter; inhibition, % at 38.7 µM; in the data active = inhibition mostly above about 28%, no sharp cut-off; inactive = mostly below about 43%
A number is an active result; - = inactive; ? = inconclusive; . = not tested or not shown; [ ] = dose if it differs, or a comment. This is a sample that favours compounds with a hit; in the whole collection about 21% have one here. Unless noted, calls come from the whole dose curve; as a rule, active = well fitted inhibition curve with a large enough effect; inconclusive = small, poorly fitted or top-dose-only effect, or another doubt; inactive = no such curve, though single readings can be large or run the other way.

SMILES	NS1 inh	Cycloheximide cs	Pf growth 48h	Pf growth 96h	Shiga toxin inh
O=C(NCc1ccncc1)C1CCC(=O)N(CCc2ccc(Cl)cc2)C1 (stereo unspecified)	-	-	?	9.28µM	-
O=C(CSc1nnc(-c2cccnc2)n1Cc1ccccc1)NCc1ccccc1	-	-	-	?	-
O=S(=O)(c1cccs1)N1CN(C2CCCCC2)c2nc3ccccc3nc21	-	-	11.7µM	5.22µM	-
Cc1c(NC(=O)Nc2cccc(C#N)c2)c(=O)n(-c2ccccc2)n1C	-	-	-	3.7µM	-
CCOC(=O)N1CCN(C(=S)NC(=O)c2ccc(F)c(F)c2)CC1	-	-	-	-	-
COc1cccc(NC(=O)CCCCCN2C(=O)[C@@H]3Cc4ccccc4CN3C2=O)c1	-	-	?	11.7µM	-
N#Cc1c(-c2cccc(Br)c2)cc(-c2cccnc2)nc1N	-	-	13.1µM	?	-
O=C(N/N=C/c1ccoc1)c1ccccc1	-	37	-	?	61
COc1ccccc1NS(=O)(=O)c1ccc(C(=O)Nc2ncccc2O)cc1	.	.	4.65µM	?	.
CSc1nc2ccccc2n1CC(=O)Nc1cc(C(F)(F)F)ccc1N1CCOCC1	-	-	.	?	-
COc1ccccc1OCC(=O)Nc1nc(C)c(C)s1	-	27.0	-	?	91.1
COc1ccc(NS(=O)(=O)c2ccc(-c3coc(C)n3)cc2)cc1	-	-	-	-	-
O=C(N/N=C/C(c1ccccc1)c1ccccc1)c1ccccc1F	-	49	-	-	-
CCCCc1ccc(Nc2ncccc2C#N)cc1	-	58.2	-	-	121.9
Cc1cc2oc(=O)cc(CN(C)Cc3cccc(F)c3)c2cc1Cl	-	-	-	-	-
CCOc1ccc(-n2c(Cc3cc(=O)[nH]c(=O)[nH]3)nnc2SCC(=O)Nc2nnc(C)s2)cc1	-	-	-	-	-
CC(=O)Nc1ccc(Nc2nc(-c3sc(C)nc3C)cs2)cc1	-	11	-	?	-
CC(=O)Nc1cc(NC(C)=O)c2nc(N)sc2c1	-	-	-	.	-
COc1cccc(N2C(=O)Nc3ccc(Br)cc3C2(O)C(=O)NCCCN(C)C)c1 (stereo unspecified)	-	-	-	?	-
CCOC(=O)c1ccc(NC(=O)C2(c3ccc(OC)cc3)CCOCC2)cc1	-	-	-	-	-
Cc1ccc(C(=O)O)cc1NC(=S)NC(=O)c1ccc([N+](=O)[O-])c(C)c1	.	-	-[5.75 µM]	?	-
CSc1ccccc1OCc1cc(C(=O)N2CCN(c3ccccc3)CC2C)no1 (stereo unspecified)	?	57	?	-	99
CCNC(=S)Nc1ccc(-c2nc3ccccc3[nH]2)cc1	.	40.3	-	?	102.9
CC(C)c1ccc(NC(=O)C(c2ccc3c(c2)OCO3)N2CCN(C(=O)c3ccco3)CC2)cc1 (stereo unspecified)	-	-	?	-	-
CCCCC(=O)N(CCOC)c1nnc(-c2ccccc2C)s1	-	-	?	-	-
SMILES	NS1 inh	Cycloheximide cs	Pf growth 48h	Pf growth 96h	Shiga toxin inh
O=C(CCc1nnc(-c2ccccc2)o1)NC1CCCCC1	-	44.0	-	-	64.5
Cc1cccc(-n2cnc3c(sc4nc(N5CCOCC5)c5c(c43)CCCC5)c2=O)c1	-	-	2.1µM	?	-
CN(CC(=O)Nc1ccc(F)c(F)c1F)C(=O)C1=NN(c2ccccc2)C(=O)CC1	.	.	-	-	.
Cn1cccc1-c1nc2ccc(NC(=O)c3cccs3)cc2[nH]1	-	26	-	12µM	-
CCOc1ccccc1CN1C(=O)NC(C)(c2ccccc2)C1=O (stereo unspecified)	-	-	-	9.28µM	-
N/C(Cc1ccc(Cl)cc1)=N\OC(=O)C1CCCCC1	-	53	5.9µM	-	69
COC(=O)c1ccc(C23CC4(C2)[C@H](CN(Cc2ccc(C(F)(F)F)cc2)[C@@H]4c2ccccc2)C3c2ccc(Cl)nc2)cc1 (stereo partly specified)	-	-	5.2µM	12µM	-
CCOC(=O)Nc1ccc2c(CNC(C)c3ccccc3OC)cc(=O)oc2c1 (stereo unspecified)	-	-	?	-	-
O=C1CC(Cc2ccccc2)C(=O)N1Cc1ccco1 (stereo unspecified)	?	-	?	11.7µM	-
CCN(CC)S(=O)(=O)c1cc(OC)c(Cl)cc1Cl	-	27.7	.	-	-
Cc1[nH]nc2c1C(CCc1ccccc1)C(C#N)=C(N)O2 (stereo unspecified)	-	-	-	-	-
NC(N)=NC1=NC(=O)C(Cc2ccccc2)S1 (stereo unspecified)	-	19	-	?	-
CN1CCC/C1=C1/C(=O)N(c2ccccc2)N=C1NC(=O)Nc1cccc(Cl)c1	-	-	-	-	-
CN1CCN(C(=O)CCc2nc3ccccc3c(=O)[nH]2)CC1	-	-	.	-	-
CN(C)c1ccc(CNC(=O)CN(C)S(=O)(=O)c2ccc3c(c2)c(=O)n(C)c(=O)n3C)cc1	-	-	-	-	-
O=C1c2ccccc2NC(c2ccc(Cl)cc2Cl)N1Cc1ccccc1 (stereo unspecified)	-	-	.	?	-
O=C(NCC1CCCO1)C1CCN(C2CCN(C3CCCCCC3)CC2)CC1 (stereo unspecified)	-	-	-	-	-
O=C(Oc1cccc(OC(=O)c2ccco2)c1)c1ccco1	-	-	-	14.7µM	-
CCCc1nn2c(=O)cc(COc3ccc(NC(=O)c4ccco4)cc3)nc2s1	-	-	-	?	-
Cc1ccc(CNc2oc(-c3ccco3)nc2S(=O)(=O)c2ccccc2)cc1	-	-	10.4µM	?	-
COc1ccc(/C=C/C(=O)NCCNC(=O)c2ccccc2)cc1OC	-	-	-	-	-
O=C(Nc1cccc(NC(=O)c2ccc(Cl)cc2Cl)c1)c1cccnc1	-	-	-	-	-
Cc1ccc2nc3c(c(Nc4cccc(O)c4)c2c1)CCC3	-	-	5.2µM	-	-
Nc1ccc(-c2nc3c(Cl)cc(N)cc3[nH]2)cc1	-	-	?	9.3µM	-
CCc1ccc(NC(=O)C(C)OC(=O)c2ccc(-n3cnnn3)cc2)cc1 (stereo unspecified)	.	.	-	-	.
SMILES	NS1 inh	Cycloheximide cs	Pf growth 48h	Pf growth 96h	Shiga toxin inh
Cc1cc(C(=O)OCC(=O)Nc2ccccc2F)c(C)o1	-	15	-	-	98
O=C(/C=C/c1ccc(S(=O)(=O)N2CCOCC2)cc1)N(CCO)Cc1ccccc1	.	-	-	-	-
COCC(C)N=C1NN=C(c2ccc(NC(C)=O)cc2)CS1 (stereo unspecified)	.	22	-	-	-
Cc1cc(NNC(=O)c2cccc(C(F)(F)F)c2)nc2c1c(C)nn2C	-	-	-	-	-
O=C(OCc1nc2ccccc2c(=O)[nH]1)c1cccs1	-	19	.	-	-
O=C1CN(C(=O)/C=C/c2cccc(Cl)c2)c2ccccc2N1	-	-	?	?	-
CN(C)/C=C/C(=O)c1ccccc1	-	41	-	-	63
Cc1c(CN(C)Cc2cn(C)nc2-c2ccccc2F)[nH]c2ccccc12	-	-	-	3.7µM	-
FC(F)(F)c1cccc(N2Cc3ccccc3C2)c1	-	20	13µM	-	37
COc1ccc(/C=N/NC(=O)c2cccnc2)cc1	-	31	.	-	121
COCCN(C(=O)CSc1nc2ccccc2c(=O)n1CCOC)c1c(N)n(Cc2ccccc2)c(=O)[nH]c1=O	.	-	?	-	-
CC1CC(C)CN(C(=O)Cc2c(C(=O)O)[nH]c3ccc(Cl)cc23)C1 (stereo unspecified)	.	-	-	-	-
CCCOC(=O)c1ccc(NC(=O)CCOc2ccccc2)cc1	-	12.6	.	-	-
CC(NC(=O)c1ccco1)C(=O)N(C)Cc1ccc(C(F)(F)F)cc1 (stereo unspecified)	-	-	-	-	-
